Compounds with a hit are over-represented: about 5% of the library has one in this group of screens.
EBI2 block: blocks human EBI2 receptor beta-arrestin signaling. P32249. 0.81% of 360,000 active. EBI2 beta-arrestin recruitment, luminescence, 7a,25-OHC stimulated. inhibition, % at 5 µM; in the data active = inhibition above about 38%;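 note: enzyme fragment complementation signal reports receptor beta-arrestin coupling in cells; 0% = agonist plus DMSO wells and 100% = wells without agonist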
AHR act: activators of human aryl hydrocarbon receptor; P35869; 2.5% of 320,000 active; AHR-responsive luciferase reporter cells, luminescence; activation, % at 5 µM; in the data active = activation above about 47%;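 note: 0% = vehicle wells and 100% = reference agonist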
SENP6 inh: blocks the human protease SENP6; AID 2599; inhibition, % at 10 µM; 1.8% of 330,000 active; Recombinant SENP6 catalytic domain, aminoluciferin luminescence;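 active = inhibition above about 50% at the single tested dose, limit read from the data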;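 note: plate controls were DMSO wells with enzyme for no effect and DMSO wells lacking enzyme for full effect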
Target sequence (Q9GZR1 628-1112 limits assumed): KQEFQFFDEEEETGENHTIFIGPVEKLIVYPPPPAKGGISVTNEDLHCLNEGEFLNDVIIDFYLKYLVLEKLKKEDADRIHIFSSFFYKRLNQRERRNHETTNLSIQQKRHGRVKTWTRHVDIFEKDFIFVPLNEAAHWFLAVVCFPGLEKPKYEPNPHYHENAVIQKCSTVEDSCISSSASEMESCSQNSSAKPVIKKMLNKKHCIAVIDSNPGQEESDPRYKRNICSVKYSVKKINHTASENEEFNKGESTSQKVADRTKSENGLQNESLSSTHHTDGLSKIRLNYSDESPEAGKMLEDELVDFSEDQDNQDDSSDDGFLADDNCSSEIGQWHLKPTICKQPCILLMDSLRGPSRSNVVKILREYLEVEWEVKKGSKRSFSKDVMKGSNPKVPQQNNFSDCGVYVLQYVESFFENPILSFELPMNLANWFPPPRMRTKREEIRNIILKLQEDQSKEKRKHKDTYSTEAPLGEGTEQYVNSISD
SENP8 block-1: SENP8 protease inhibition; purified SENP8, Z-RLRGG-aminoluciferin cleavage, luminescence; AID 2540; inhibition, % at 10 µM; 1.2% of 330,000 active; in the data active = inhibition above about 50%
SENP8 block-2: inhibitors of human SENP8 protease. Q96LD8. recombinant SENP8, Nedd8 substrate fluorescence. inhibition, % at 20 µM. 0.64% of 360,000 active; in the data active = inhibition mostly above about 40%, no sharp cut-off; inactive = mostly below about 27%
SENP7 block: blocks the human protease SENP7 | Q9BQF6 | recombinant SENP7, Z-RLRGG-aminoluciferin luminescence, 40 min | inhibition, % at 5 µM | 1.5% of 330,000 active;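 active = inhibition above about 50% at the single test dose, limit read from the data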;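 note: plate controls were DMSO with enzyme for no effect and no enzyme buffer wells for full effect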
Starred values were filed as active, the others as inactive; i = inactive; . = no result given.

SMILES	EBI2 block	AHR act	SENP6 inh	SENP8 block-1	SENP8 block-2	SENP7 block
O=C(Cn1cnc2ccccc21)c1ccc(Br)cc1	6	5	-18	-7	5	-4
O=C(Oc1ccc(Br)cc1C(=S)N1CCCCC1)c1cc([N+](=O)[O-])cc([N+](=O)[O-])c1	13	-1	-2	2	44*	7
O=C(CCCN1C(=O)/C(=C/c2ccccc2Cl)SC1=S)NNC(=O)c1cccnc1	0	-9	29	7	14	18
CCN1C(=O)C(=Cc2cccc(OC)c2Oc2ccc([N+](=O)[O-])cc2[N+](=O)[O-])SC1=S	14	0	81*	95*	33	54*
COc1ccc(CCC(=O)Nc2ccc(Cl)c(S(=O)(=O)N3CCCC3)c2)cc1	7	1	1	-1	10	4
O=C(O/N=C(/c1ccccc1)c1ccncc1)c1ccc(F)cc1	0	2	-18	-8	4	-8
COc1ccccc1NC(=S)Nc1ccccn1	-5	117*	-6	-8	2	-6
CN1CCN(c2ccc(NC(=O)c3ccc(-c4ccccc4F)o3)cc2)CC1	-14	64*	-3	-2	7	-3
COc1ccc(C(O)c2nccn2C)cc1 (stereo unspecified)	-12	8	-18	-9	8	-7
N#C/C(=C(/O)COC(=O)c1ccc(C#N)cc1)c1nc2ccccc2s1	0	122*	-2	-7	-33	-3
Cc1nn(Cc2ccc(F)cc2)c(Cl)c1/C=N/NC(=O)c1cccnc1	-1	52*	5	2	23	6
CCN(CC)S(=O)(=O)c1cc(C(=O)Nc2cccnc2Cl)ccc1Cl	-14	2	-22	-7	15	-3
CN(C)c1cccc(C(=O)Nc2cccc(F)c2)c1	9	40	30	4	-348	16
COc1cccc(C(=O)Nc2ccc(NC(C)=O)cc2)c1	-6	0	12	-5	7	1
CCC(C)NS(=O)(=O)c1cccs1 (stereo unspecified)	-15	1	-20	-8	28	-9
CN1CCN(c2ccccc2NC(=O)c2cc(Br)ccc2Cl)CC1	1	55*	-13	4	24	-3
CC1CCCN(c2ccc(/C=C(\C#N)c3nn(-c4ccccc4)c(N)c3C#N)cc2[N+](=O)[O-])C1 (stereo unspecified)	42	5	2	7	47*	7
N#C/C(=C\C=C\c1ccccc1)C(=O)NCc1cccnc1	6	5	3	4	8	-2
CCC/C(=N/NC(=O)c1ccc2c(c1)OCO2)c1cccs1	-15	64*	-14	-8	17	0
COc1ccccc1NC(=O)c1cc(Br)ccc1Cl	5	65*	6	1	13	-1
COc1ccc(-c2nn3c(=O)c(C)nnc3s2)cc1	-9	.	1	0	-194	-3
N/C(=N/OC(=O)c1cccc([N+](=O)[O-])c1)c1cccc([N+](=O)[O-])c1	4	3	-19	-10	26	-5
O=C(Nc1ccc2c(c1)OCCO2)C1c2ccccc2OCC(=O)N1CC(F)(F)F (stereo unspecified)	-5	.	.	.	14	.
N#C/C(=C\c1ccc([N+](=O)[O-])o1)c1nc2ccccc2[nH]1	.	55*	30	11	.	11
CCC(=O)Nc1cc2nn(-c3ccccc3)nc2cc1Cl	10	51*	33	0	i	40
SMILES	EBI2 block	AHR act	SENP6 inh	SENP8 block-1	SENP8 block-2	SENP7 block
CCc1nc(N2CCCCC2C)c2oc3ccccc3c2n1 (stereo unspecified)	34	48*	-16	-5	-40	-2
O=C(CSc1nnc(CNC(=O)c2ccco2)o1)Nc1nc2ccccc2s1	-1	25	-33	5	4	-18
N#C/C(=C\c1ccc(-c2ccc(C(=O)O)cc2)o1)C(=O)Nc1ccc(F)cc1	5	77*	.	.	-231	.
Cc1cc(C)n(CCC(=O)N/N=C/c2c(O)ccc3ccccc23)n1	-25	62*	-15	-10	-21	0
CCCC1NC(=O)c2cccnc2-n2c1nc1cc(C)cc(C)c1c2=O (stereo unspecified)	15	.	.	.	11	.
COc1cc(Cl)ccc1OC1(C)CCN(Cc2ccc(-c3ccccn3)cc2)C1 (stereo unspecified)	-10	.	.	.	19	.
CCOC(=O)COc1ccc2c(=O)c(-c3ccccc3)coc2c1	-3	6	15	15	21	4
COc1ccccc1Nc1ncccc1C(=O)O	-13	8	-9	-10	13	-5
CCOCc1nnc(NC(=O)c2ccc3c(c2)OCO3)s1	0	122*	-12	-11	-15	12
COc1ccc(-n2sc3c(c2=S)-c2cc(OC)ccc2NC3(C)C)cc1	15	66*	2	2	22	2
O=C1c2ccccc2NC(c2ccc(O)cc2)N1c1ccccc1 (stereo unspecified)	5	-1	-8	-6	-304	0
O=C1c2ccccc2S(=O)(=O)N1CC1CC(c2ccc(Cl)cc2)=NO1 (stereo unspecified)	4	49*	11	-16	18	-12
COc1ccccc1OCc1nc2ccccc2[nH]1	-1	11	38	13	10	21
CCOC(=O)c1[nH]c2ccccc2c1NC(=S)Nc1ccccc1C	-2	59*	3	-2	-352	-3
O=S(=O)(Nc1ncnc2sc3c(c12)CCC3)c1cc(F)ccc1F	-4	27	-2	1	-159	-3
COc1ccc(C(=O)NCCS(=O)(=O)N(C)Cc2ccccc2)cc1	8	0	-13	4	8	0
CCOc1ccccc1N(C(=O)c1snc(C(N)=O)c1N)C(C(=O)NC1CCCC1)c1ccco1 (stereo unspecified)	7	4	-11	-14	-319	-10
COc1ccc(-c2cccc(NC(=O)c3ccc4c(c3)OCO4)c2)nn1	0	65*	-6	-1	4	-6
Cc1ccc2nc(/C(C#N)=C\c3cc(C)n(-c4cccc([N+](=O)[O-])c4)c3C)[nH]c2c1	28	58*	-2	4	10	7
Cc1ccc2c(c1)COc1c3ccc(C(=O)NCC4CC4)cc3nn1-2	-5	-8	0	0	-327	-2
Cn1c(CNc2ccccc2O)nc2ccccc21	-5	76*	10	-7	13	28
Cc1[nH]c2ccccc2c1CCNC(=O)c1ccc2c(c1[N+](=O)[O-])C(=O)c1ccccc1C2=O	14	0	18	6	34	7
COc1c(F)c(F)c(C(=O)Nc2ccccc2N2CCN(C(C)=O)CC2)c(F)c1F	3	50*	-12	8	14	3
Cc1c(C(=O)Nc2cnccn2)oc2ccccc12	-2	93*	24	-13	5	3
Cc1ccc2nc(-c3ccccc3)cc(C(=O)N(C)CC(=O)Nc3ccccc3Br)c2c1	-9	9	-12	-10	-51	6
COc1ccc(C(=O)Nc2nnc(Cc3cccs3)s2)cc1OC	-7	78*	9	2	-6	-3
Oc1[nH]c2ccc(Br)cc2c1N=Nc1ccc(C(F)(F)F)cn1	10	64*	-15	-15	33	-2
C#CCNC(=O)C[C@@H]1C[C@@]2(C(=O)OCC)CCC=C2N(CCC2=CCCCC2)C1=O	1	.	.	.	38	.
Cc1ccc2c(c1)N(CCC(=O)NC1CCCCC1)C(=O)CO2	-8	-7	-5	-10	-1	-12

Compound activity from PubChem BioAssay.
